Source: PubChem BioAssay (National Center for Advancing Translational Sciences (NCATS))
DT40 TDP1 no CPT – qHTS for Inhibitors of human tyrosyl-DNA phosphodiesterase 1 (TDP1): qHTS in cells in absence of CPT; DT40 Tdp1-/- hTDP1 cells, no CPT, ATP luminescence, 48 h; Potency, µM (highest dose often 46.2 µM), for the others: at the highest dose activity change, negative = growth inhibition, actives largely listed as inhibitors; actives 15% (n = 420,000); AID 686978, 2013; note: potency is the fitted concentration of half-maximal effect; nearly all actives have a fitted effect of over 55% in size
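No-CPT arm: Tdp1-/-;hTDP1 DT40 cells (400/well) plus compounds, incubated ≥48 hr at 37 °C. Readout CellTiter-Glo luminescence.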
DT40 TDP1 CPT – qHTS for Inhibitors of human tyrosyl-DNA phosphodiesterase 1 (TDP1): qHTS in cells in presence of CPT; chicken DT40 Tdp1-/-;hTDP1 cells + 20 nM CPT, ATP luminescence, 48 h; AID 686979, 2013; actives 12% (n = 420,000); Potency, µM (highest dose often 46.2 µM), for inactives: top-dose activity change, negative = growth inhibition, actives largely listed as inhibitors; note: potency is the fitted concentration of half-maximal effect; nearly all actives have a fitted effect of over 55% in size
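Chicken DT40 Tdp1-/- cells complemented with human TDP1, 400 cells/well, exposed to compounds plus 20 nM camptothecin for at least 48 h at 37 C; viability read as ATP content by CellTiter-Glo luminescence.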
HT1080 IDH1KD tx – qHTS for induction of synthetic lethality in tumor cells producing 2HG: qHTS for the HT-1080-IDH1KD cell line; HT-1080 IDH1 knockdown viability, ATP luminescence, 48 h; Potency, µM (series often up to 46.1 µM), for inactives: at the top dose activity, negative = toxicity, usual class: cytotoxic; actives 2% (n = 360,000);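 note: potency is the fitted concentration of half-maximal effect; 0% = DMSO wells and -100% = cell-free medium wells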
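Using the IDH1-knockdown HT-1080 line run in the same batch and compound series as the NT line, viability after 48 h at 37 °C was determined by CellTiter-Glo luminescence and expressed as % activity.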
IL-1B inflam inh – qHTS for Inhibitors of Inflammasome Signaling: IL-1-beta AlphaLISA Primary Screen; THP-1 LPS/ATP IL-1B secretion, AlphaLISA, 16 h; active compounds read low; activity change, % at 57.5 µM; actives 4.7% (n = 360,000); in the data active = activity change below about -50%; inconclusive = mostly about -30% to -49%
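Secreted IL-1B measured by AlphaLISA bead assay after 16 h compound exposure of THP-1 cells; compounds (final up to 57.5 uM) added 1 h before LPS (250 ng/mL) and ATP (1.25 mM) stimulation; lower signal means less secretion.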
HT1080-NT tox – qHTS for induction of synthetic lethality in tumor cells producing 2HG: qHTS for the HT-1080-NT fibrosarcoma cell line. AID 686970, 2013. actives 1.6% (n = 360,000). Potency, µM (titrated, usually from 46.1 µM), for inactives: at the top dose activity, negative = less viability, most hits filed as cytotoxic. HT-1080-NT fibrosarcoma viability, CellTiter-Glo ATP luminescence, 48 h;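 note: NT is the 2HG producing partner of a matched IDH1 knockdown line; potency is the fitted concentration of half-maximal effect; 0% = DMSO-treated cells and -100% = media-only wells without cells; nearly all actives have a fitted effect of over 55% in size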
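Compounds were tested in concentration-response format on HT-1080-NT cells for 48 hours at 37 degrees C. Cell viability came from CellTiter-Glo luminescence; curves were classified by r2, response magnitude and activity.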
* marks the source's active call; other numbers are inactive results. Hits are enriched below; roughly 19% of the tested compounds scored in any of these assays. Unless noted, calls come from the whole dose curve; as a rule, active = well fitted curve in the direction sought with a large enough effect; inconclusive = small, poorly fitted or top-dose-only effect, or another doubt; inactive = no such curve, though single readings can be large; an effect the other way counts as inactive or inconclusive. Unless noted, % is set by controls: 0 for no effect and ±100 for the full control effect.

Screening COc1ccccc1CNC(=O)c1cccc(S(=O)(=O)N(C)c2ccccc2)c1 returned DT40 TDP1 no CPT inconclusive, DT40 TDP1 CPT 26µM*, HT1080 IDH1KD tx 1%, IL-1B inflam inh -5 and HT1080-NT tox -7%.
Screening COc1cccc(NC(=O)CN(C)C(=O)c2cccc(S(=O)(=O)N3CCN(c4ccc(F)cc4)CC3)c2)c1 returned DT40 TDP1 no CPT 16µM*, DT40 TDP1 CPT 16µM*, HT1080 IDH1KD tx -10%, IL-1B inflam inh 10 and HT1080-NT tox -16%.
Screening O=C(NCCc1ccccc1)c1ccccc1NS(=O)(=O)N1CCCC1 returned DT40 TDP1 no CPT -15%, DT40 TDP1 CPT -23%, HT1080 IDH1KD tx 7%, IL-1B inflam inh 8 and HT1080-NT tox -1%.
`COc1ccccc1C1(CCN=Cc2ccc(N(C)C)cc2)CCOC(C)(C)C1` (configuration not stated) gave DT40 TDP1 no CPT -11%, DT40 TDP1 CPT -22%, HT1080 IDH1KD tx -2%, IL-1B inflam inh -64* and HT1080-NT tox -5%.
`CCCCOCCCNC(=O)C[C@@H]1C[C@@]2(C(=O)OCC)CCC=C2N(Cc2ccc(Cl)cc2Cl)C1=O` gave DT40 TDP1 no CPT 15µM*, DT40 TDP1 CPT 21µM*, HT1080 IDH1KD tx inconclusive, IL-1B inflam inh -89* and HT1080-NT tox inconclusive.
`CCOC(=O)CN1C(=O)CSc2ccc(S(=O)(=O)N3CCOCC3)cc21` gave DT40 TDP1 no CPT 13%, DT40 TDP1 CPT 1%, HT1080 IDH1KD tx 10%, IL-1B inflam inh -7 and HT1080-NT tox 7%.
Screening Cc1c(C(=O)NCCS(=O)(=O)N2CCN(c3ccccc3F)CC2)cccc1[N+](=O)[O-] returned DT40 TDP1 no CPT 21µM*, DT40 TDP1 CPT inconclusive, HT1080 IDH1KD tx inconclusive, IL-1B inflam inh 17 and HT1080-NT tox inconclusive.
CCCCCCCCCCCCOC(=O)C[N+](C)(C)C was read as DT40 TDP1 no CPT -13%, DT40 TDP1 CPT 6%, HT1080 IDH1KD tx 21% and HT1080-NT tox 23%.
`C[C@H]1CCC/C=C/[C@@H]2C[C@H](O)C[C@H]2[C@H](O)[C@H](S(=O)c2ccc(O)cc2)CC(=O)O1` (some centres not stated) gave DT40 TDP1 no CPT 0.73µM*, DT40 TDP1 CPT 0.58µM*, HT1080 IDH1KD tx 0.15µM*, IL-1B inflam inh inconclusive and HT1080-NT tox inconclusive.
Screening CCOc1ccc(NC(=O)c2cc(C)nc3c2c(C)nn3-c2cccc(F)c2)cc1 returned DT40 TDP1 no CPT inconclusive and DT40 TDP1 CPT 2%.
COc1ccc(N2C(=O)CSC2c2ccc([N+](=O)[O-])cc2)cc1 (configuration not stated) was read as DT40 TDP1 no CPT -1%, DT40 TDP1 CPT 3%, HT1080 IDH1KD tx -4%, IL-1B inflam inh -3 and HT1080-NT tox -7%.
Screening Cc1ccc(N(C)C(=O)C2CCCN(c3ncnc4c3nc3n4CCCCC3)C2)cc1C (configuration not stated) returned DT40 TDP1 no CPT 9.2µM* and DT40 TDP1 CPT inconclusive.
For CCCN1CCN(CCNC(=O)Nc2ccc(OC)c(OC)c2)CC1 the results were DT40 TDP1 no CPT 1% and DT40 TDP1 CPT inconclusive.
Screening COC(=O)CS(=O)(=O)c1nc2ccccc2nc1N1CCCCC1 returned DT40 TDP1 no CPT 13µM* and DT40 TDP1 CPT 21µM*.
For Cc1cc2nc(-c3ccccc3)c(CC(C)(C)C)n2c(C)c1Br the results were DT40 TDP1 no CPT 18µM*, DT40 TDP1 CPT 15µM*, HT1080 IDH1KD tx -26%, IL-1B inflam inh 99 and HT1080-NT tox -21%.
`CN1CCN(C2CN(Cc3ccc(F)cc3)S(=O)(=O)C2)CC1` (configuration not stated) gave DT40 TDP1 no CPT -18%, DT40 TDP1 CPT 8%, HT1080 IDH1KD tx 16%, IL-1B inflam inh 37 and HT1080-NT tox 18%.
`CCOc1ccc(N(CC(=O)Nc2cccnc2)S(=O)(=O)c2ccc(C)cc2)cc1` gave DT40 TDP1 no CPT inconclusive, DT40 TDP1 CPT -14%, HT1080 IDH1KD tx -19%, IL-1B inflam inh -12 and HT1080-NT tox -16%.
Screening CC(C)c1cc(Cn2c3ccccc3c(=O)n2C(C)C)on1 returned DT40 TDP1 no CPT -9%, DT40 TDP1 CPT -24%, HT1080 IDH1KD tx 8%, IL-1B inflam inh 33 and HT1080-NT tox 22%.
Screening COc1ccc(Cl)cc1NC(=S)N1CCCC1 returned DT40 TDP1 no CPT -10%, DT40 TDP1 CPT 14%, HT1080 IDH1KD tx 8%, IL-1B inflam inh 9 and HT1080-NT tox 16%.
For COC(=O)c1ccc(-n2c(C)cc(C(=O)CSc3cccc[n+]3[O-])c2C)cc1 the results were DT40 TDP1 no CPT inconclusive, DT40 TDP1 CPT -25%, HT1080 IDH1KD tx -18%, IL-1B inflam inh 11 and HT1080-NT tox -2%.
`CCOC(=O)CSc1nc2ccccc2c(=O)n1CC` gave DT40 TDP1 no CPT 7%, DT40 TDP1 CPT -4%, HT1080 IDH1KD tx 6%, IL-1B inflam inh 5 and HT1080-NT tox 2%.
`O=C(NCCn1cc(SCc2ccc(Br)cc2)c2ccccc21)c1cccs1` gave DT40 TDP1 no CPT 23µM* and DT40 TDP1 CPT 23µM*.
CS(=O)(=O)c1nc(S(=O)(=O)c2ccc(Cl)cc2)c(N2CCC(C(N)=O)CC2)s1 was read as DT40 TDP1 no CPT inconclusive, DT40 TDP1 CPT inconclusive, HT1080 IDH1KD tx 2%, IL-1B inflam inh -79* and HT1080-NT tox 19%.
`O=C(c1cccs1)N(Cc1cccnc1)c1nc2c(Cl)cccc2s1` gave DT40 TDP1 no CPT inconclusive and DT40 TDP1 CPT -21%.
Nc1ccc(S(=O)(=O)c2cc(O)c3ccccc3c2O)cc1 was read as DT40 TDP1 no CPT 2.3µM*, DT40 TDP1 CPT 1.5µM*, HT1080 IDH1KD tx -8%, IL-1B inflam inh -112* and HT1080-NT tox -3%.
Screening O=C(CCCOc1ccc(Br)cc1)NNC(=O)c1ccncc1 returned DT40 TDP1 no CPT -26%, DT40 TDP1 CPT -16%, HT1080 IDH1KD tx 23%, IL-1B inflam inh -6 and HT1080-NT tox -2%.
